Results filed as inconclusive are left out. Activity calls are given as the source filed them. Rule for the calls, unless noted: active = hit-call score of the fitted dose curve at least 0.9, where 1 is the maximum; inconclusive = response in the unintended direction; inactive = score below 0.9.

A short description of assay [1]: Tanguay_ZF_120hpf_PE_legacy: (Legacy) Oregon State University Tanguay Lab 120 Hour Post-fertilization zebrafish Assay for Pericardial Edema (AID 2283640). Put shortly:
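Static waterborne exposure, 5D wild-type embryos, 28C, to 120 hpf; final DMSO 0.64% (vol/vol). Binary PE call at 120 hpf by brightfield; fitted upward vs DMSO baseline. 5uM trimethyltin chloride as positive control.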

Assay [2] can be described thus: Tanguay_ZF_120hpf_BRAI_legacy: (Legacy) Oregon State University Tanguay Lab 120 Hour Post-fertilization zebrafish Assay for Brain Malformation (AID 2283641). In short, it runs like this: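 Read-out: binary brain morphology call at 120 hpf (brightfield), fitted in gain-of-signal direction vs DMSO. Wild-type Tropical 5D embryos, static exposure, 28C, 0.64% DMSO final; 5uM trimethyltin chloride as positive control.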

Assay [3] is described as follows: Tanguay_ZF_120hpf_SOMI_legacy: (Legacy) Oregon State University Tanguay Lab 120 Hour Post-fertilization zebrafish Assay for Somite Malformation (AID 2283647). In short, it runs like this: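 Binary brightfield scoring of somite defects at 120 hpf in 5D wild-type larvae; one dechorionated embryo per well, static exposure from 6 hpf, 28C, sealed and dark. Final DMSO 0.64%; trimethyltin chloride 5uM positive control.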

The nature of assay [4]: Tanguay_ZF_120hpf_PFIN_legacy: (Legacy) Oregon State University Tanguay Lab 120 Hour Post-fertilization zebrafish Assay for Pectoral Fin Malformation (AID 2283648).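 Note: each larva judged yes or no for fin defect by brightfield with dead larvae skipped.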 In short, it runs like this:
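Dechorionated Tropical 5D wild-type zebrafish embryos, one per well, statically exposed from 6 to 120 hpf at 28C with 0.64% DMSO final. Pectoral fin malformation scored present/absent by brightfield at 120 hpf; not scored in dead embryos.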

The nature of assay [5]: Tanguay_ZF_120hpf_CFIN_legacy: (Legacy) Oregon State University Tanguay Lab 120 Hour Post-fertilization zebrafish Assay for Caudal Fin Malformation (AID 2283649). Put shortly:
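Dechorionated 5D wild-type zebrafish, static exposure 6–120 hpf, 28C, sealed and dark, 0.64% v/v DMSO final. Binary fin-malformation call at 120 hpf, brightfield; gain of signal vs DMSO baseline.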

Assay [6] in a line: Tanguay_ZF_120hpf_CIRC_legacy: (Legacy) Oregon State University Tanguay Lab 120 Hour Post-fertilization zebrafish Assay for Circulatory Malformation (AID 2283651). In short, it runs like this:
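Dechorionated wild-type 5D zebrafish embryos, one per well, statically exposed from 6 to 120 hpf at 28C with 0.64% DMSO; circulatory malformation scored present/absent by brightfield microscopy at 120 hpf, dead embryos excluded.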

The nature of assay [7]: Tanguay_ZF_120hpf_SWIM_legacy: (Legacy) Oregon State University Tanguay Lab 120 Hour Post-fertilization zebrafish Assay for Swim Bladder Malformation (AID 2283654).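 Note: swim bladder malformation in each larva scored yes or no under brightfield.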 Put shortly:
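Dechorionated wild-type Tropical 5D zebrafish embryos, one per well from 6 hpf, were statically exposed at 28C until 120 hpf in 0.64% DMSO. Swim bladder malformation scored as present/absent by brightfield microscopy; not scored in dead larvae.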

A short description of assay [8]: Tanguay_ZF_120hpf_TRUN_legacy: (Legacy) Oregon State University Tanguay Lab 120 Hour Post-fertilization zebrafish Assay for Truncated Body (AID 2283655). In short, it runs like this: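 Whole-embryo zebrafish screen: dechorionated 5D embryos, static exposure 6–120 hpf, 28C, sealed foil-covered plates, 0.64% DMSO. Binary truncation call; gain of signal versus DMSO baseline.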

The nature of assay [9]: Tanguay_ZF_120hpf_NC_legacy: (Legacy) Oregon State University Tanguay Lab 120 Hour Post-fertilization zebrafish Assay for Notochord and Tail Malformation (AID 2283656). In short, it runs like this:
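Dechorionated Tropical 5D wild-type zebrafish embryos, one per well from 6 hpf, statically exposed to 120 hpf at 28C in 0.64% DMSO final. Notochord distortion scored present/absent by brightfield; dead embryos excluded.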

Assay [10] is described as follows: Tanguay_ZF_120hpf_TR_legacy: (Legacy) Oregon State University Tanguay Lab 120 Hour Post-fertilization zebrafish Assay for Touch Response (AID 2283667). Put shortly: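 Tropical 5D wild-type zebrafish embryos statically exposed to 120 hpf at 28°C, sealed and dark-covered, 0.64% DMSO final; touch response scored as present/absent by brightfield microscopy at 120 hpf. Trimethyltin chloride 5 uM positive control; dead embryos not scored.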

Assay [11] can be described thus: STM_H9_OrnithineISnorm_perc: Stemina devTOX quickPredict H9 human embryonic stem cell (hESC)-based Assay for Ornithine (ORN) Metabolite Biomarker, Normalized (AID 2283712; active = hit-call score of the fitted dose curve at least 0.9, where 1 is the maximum; inactive = score below 0.9;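 note: ornithine released into spent medium during last day measured by mass spectrometry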). Put shortly: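 Undifferentiated H9 hESCs exposed 72 h with daily media and compound renewal; final 24-h conditioned medium analysed by UPLC-HRMS. Ornithine peak area normalised to spiked C13 standard and to median 0.1% DMSO control; viability by CellTiter-Fluor.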

Assay [12] is described as follows: Tanguay_ZF_120hpf_PIG_legacy: (Legacy) Oregon State University Tanguay Lab 120 Hour Post-fertilization zebrafish Assay for Pigmentation Malformation (AID 2283650). Put shortly: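 Dechorionated Tropical 5D wild-type embryos, one per well from 6 hpf, statically exposed at 28C in the dark until 120 hpf, 0.64% DMSO final. Pigmentation scored present/absent by brightfield microscopy; dead embryos not scored; fitted versus DMSO.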

Assay [13] can be described thus: CCTE_Padilla_ZF_144hpf_TERATOSCORE: (Legacy) CCTE's 144 Hour Post-fertilization zebrafish Assay Teratoscore, Padilla Lab (AID 2283679; active = hit-call score of the fitted dose curve at least 0.9, where 1 is the maximum; inactive = score below 0.9;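 for AC50: zebrafish embryos with chorions exposed by immersion from 6-8 hpf to 5 dpf with daily renewal; teratogenicity score from eye scoring of death hatching and malformations at 144 hpf; higher score means more developmental defects relative to DMSO baseline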). In short, it runs like this:
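Larvae scored by eye at 144 hpf for death, hatching and malformations after a day in clean Hanks'. Before that, daily-renewed exposure at 80 uM (0.4% DMSO, 26C) from roughly 6-8 hpf through 5 dpf, 4 embryos per chemical.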

Read-out in assay [14]: kallikrein-3 (KLK3), KLK3 (gene 354)
As to the kind of experiment: LTEA_HepaRG_KLK3: Life Technologies and Expression Analysis (LTEA) Assay for kallikrein-3 (KLK3) using HepaRG (AID 2283652; active = hit-call score of the fitted dose curve at least 0.9, where 1 is the maximum; inactive = score below 0.9). Particulars: mRNA level, 48 h; actives raise or lower the signal. Put shortly: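 Differentiated human HepaRG cells in serum-free induction medium exposed 48 h in duplicate, eight-point half-log series from 100 uM in 0.5% DMSO. KLK3 mRNA by qRT-PCR, normalised to ACTB, GAPDH, POLR2A; bidirectional fit versus DMSO.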

Read-out in assay [15]: solute carrier (SLC22A6), SLC22A6 (gene 9356)
Put plainly: LTEA_HepaRG_SLC22A6: Life Technologies and Expression Analysis (LTEA) Assay for solute carrier (SLC22A6) using HepaRG (AID 2283653; active = hit-call score of the fitted dose curve at least 0.9, where 1 is the maximum; inactive = score below 0.9). Particulars: mRNA level, 48 h; actives raise or lower the signal. Put shortly: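 HepaRG, human liver line; 48 h chemical exposure; 8-pt half-log series from 100 uM in 0.5% DMSO, duplicate wells. Readout: TaqMan qRT-PCR of SLC22A6 mRNA, housekeeping-normalised; bidirectional curve fit vs DMSO baseline.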

Read-out in assay [16]: solute carrier (SLC10A1), SLC10A1 (gene 6554)
As to the kind of experiment: LTEA_HepaRG_SLC10A1: Life Technologies and Expression Analysis (LTEA) Assay for solute carrier (SLC10A1) using HepaRG (AID 2283657; active = hit-call score of the fitted dose curve at least 0.9, where 1 is the maximum; inactive = score below 0.9). As to conditions: mRNA level, 48 h; actives raise or lower the signal. In short, it runs like this:
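HepaRG cells (single lot) exposed 48 h in serum-free induction medium, 8-point half-log series from 100 uM top in 0.5% DMSO, duplicate. SLC10A1 mRNA by qRT-PCR normalised to ACTB, GAPDH, POLR2A; bidirectional fit versus DMSO.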

Read-out in assay [17]: matrix metalloproteinase-1 (MMP1), MMP1 (gene 4312)
As to the kind of experiment: LTEA_HepaRG_MMP1: Life Technologies and Expression Analysis (LTEA) Assay for matrix metalloproteinase-1 (MMP1) using HepaRG (AID 2283658; active = hit-call score of the fitted dose curve at least 0.9, where 1 is the maximum; inactive = score below 0.9). Particulars: mRNA level, 48 h; actives raise or lower the signal. Put shortly:
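MMP1 transcript read by TaqMan qRT-PCR (Fluidigm array) after 48 h chemical exposure of HepaRG cells in serum-free induction medium. Eight-point half-log series, top 100 uM, 0.5% DMSO vehicle. Bidirectional curve fit against DMSO baseline.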

Read-out in assay [18]: Cytochrome P450 (CYP24A1_1), CYP24A1 (gene 1591)
Put plainly: LTEA_HepaRG_CYP24A1_1: Life Technologies and Expression Analysis (LTEA) Assay for Cytochrome P450 (CYP24A1_1) using HepaRG (AID 2283671; active = hit-call score of the fitted dose curve at least 0.9, where 1 is the maximum; inactive = score below 0.9). As to conditions: mRNA level, 48 h; actives raise or lower the signal. Put shortly:
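Differentiated human HepaRG cells in serum-free induction medium, exposed 48 h in duplicate to eight half-log concentrations from 100 uM top, 0.5% DMSO. Transcript measured by TaqMan qRT-PCR, normalised to ACTB, GAPDH, POLR2A; bidirectional fitting versus DMSO.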

Assay [19] deals with Thyroperoxidase (TPO), gene 54314. As to the kind of experiment: CCTE_Simmons_AUR_rTPO: CCTE's Amplex UltraRed Assay for Thyroperoxidase (TPO) Inhibition, Simmons Lab (AID 2283662).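 Note: potency for loss of signal meaning inhibition of peroxidase activity.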 Put shortly:
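Cell-free peroxidase activity assay using rat thyroid gland microsomes with excess H2O2 (300 uM) and 25 uM Amplex UltraRed. Compounds tested from 5 nM to 87.5 uM; fluorescence measured after 30 min at 37C, analysed relative to DMSO baseline.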

Assay [20] in a line: CCTE_Simmons_CellTiterGLO_HEK293T: Viability Assessment in CCTE's Assays for Thyroperoxidase (TPO) Inhibition, Simmons Lab (AID 2283665).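 Note: cells exposed to compound for 24 h before readout; actives reduce ATP signal below DMSO vehicle meaning cytotoxicity.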 In short, it runs like this: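 HEK293T cells in DMEM with 1% FBS, dosed 24 h at 37C with 8 concentrations, 5 nM–87.5 uM final, 0.5% DMSO. ATP measured by CellTiter Glo luminescence; loss of signal vs DMSO, three biological replicates.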

In the case of `Nc1nc(Cl)nc2c1ncn2[C@H]1C[C@H](O)[C@@H](CO)O1`, the call in assay [1], in assay [2], in assay [3], in [4], in assay [5] and in assay [6] was inactive. Besides, the result in assay [7], in assay [8], in assay [9] and in [10] was inactive. The AC50 in assay [11] is 0.35 µM (active).

As to `CC(N)=O`, the compound was classed as inactive in [1], in [2], in [3], in assay [4], in assay [12] and in assay [6]. Moreover, the result in assay [7], in assay [9], in [10] and in assay [13] was inactive.

Turning to `CC(C)(O)c1ccc(CNC(=O)c2cccnc2Oc2ccc(F)cc2)cc1`, the result in [1], in assay [2], in assay [3], in assay [4], in assay [5] and in assay [12] was inactive. In addition, the call in assay [9], in assay [10] and in assay [13] was inactive.

Regarding `O=C1CCCCC1`, the result in assay [1], in assay [2], in assay [3], in assay [4], in assay [5] and in assay [12] was inactive. For the same compound, the compound was classed as inactive in assay [6], in assay [7], in assay [8], in assay [9], in assay [10] and in [13].

Regarding `CCCCCCC(CCCCCCCCCCC(=O)OCC(COC(C)=O)OC(C)=O)OC(C)=O` (stereo unspecified), the compound was called inactive in [1], in assay [2], in assay [3], in [4], in assay [5] and in assay [12]. Further, the compound was classed as inactive in assay [14], in assay [15], in assay [7], in [8], in [9] and in [16]. The compound was called inactive in [17], in assay [10] and in assay [18]. The AC50 in [13] was 7.74 µM (active).

As for `CC1=C(C)S(=O)(=O)CCS1(=O)=O`, the result in assay [1], in assay [2], in assay [3], in assay [4], in assay [12] and in [6] was inactive. In addition, the call in [7], in assay [8] and in assay [10] was inactive.

Take `CCCCOC(=O)CCCCC(=O)OCCCC`: the result in assay [1], in assay [2], in assay [3], in [4], in assay [5] and in assay [12] was inactive. The outcome in assay [7], in assay [8], in assay [9] and in assay [10] was inactive. Moreover, the concentration at half-maximal activity (AC50) in [13] was 15.9 µM (active).

On to `Cc1c(C)c2c(c(C)c1O)CCC(C)(COc1ccc(CC3SC(=O)NC3=O)cc1)O2` (stereo unspecified), for which the call in assay [1], in assay [2], in assay [3], in assay [4], in assay [5] and in assay [12] was inactive. The outcome in assay [6], in assay [7], in assay [8], in [9] and in assay [10] was inactive. The values for the AC50 in assay [19], in assay [20] and in assay [13] were 1.91 µM (active), 19 µM (active) and 1.67 µM (active), respectively.

As to `O=C(Oc1ccccc1)c1cccc(C(=O)Oc2ccccc2)c1`, the compound was classed as inactive in assay [1], in assay [2], in assay [3], in [4], in [5] and in assay [12]. For the same compound, the compound was called inactive in assay [6], in [7], in assay [8], in assay [9], in assay [10] and in assay [11]. In [13], the AC50 is 9.15 µM (active).

For `CN(C)C(=O)NC1(c2ccccc2)CCN(CCC[C@]2(c3ccc(Cl)c(Cl)c3)CCCN(C(=O)c3ccccc3)C2)CC1`, the result in [1], in [2], in [3], in [4], in [5] and in [12] was inactive. Besides, the call in assay [6], in [7], in assay [8], in assay [9] and in [10] was inactive.

(Values after PubChem BioAssay (EPA / NIEHS).)
